# The supplement of paper PMC3150612
# ± gives the standard deviation of the averaged measurements.
# Assays:
# Drosophila melanogaster [1] = assay: olfactory response index (dipstick assay) (fraction of flies (RI; 1 aversion, 0.5 indifferent, 0 attraction)); higher = stronger aversion to the odorant; conditions: odorant concentration: 1% v/v, male
# Drosophila melanogaster [2] = assay: as above; conditions: odorant concentration: 1% v/v, female
# [3] = genotype (tubulin-GAL4 x UAS-RNAi line; control = progenitor): A5
# [4] = genotype (tubulin-GAL4 x UAS-RNAi line; control = progenitor): control
# [5] = genotype (tubulin-GAL4 x UAS-RNAi line; control = progenitor): obp 18a
# [6] = genotype (tubulin-GAL4 x UAS-RNAi line; control = progenitor): obp 22a
# [7] = genotype (tubulin-GAL4 x UAS-RNAi line; control = progenitor): obp 28a
# [8] = genotype (tubulin-GAL4 x UAS-RNAi line; control = progenitor): obp 56a
# [9] = genotype (tubulin-GAL4 x UAS-RNAi line; control = progenitor): obp 56c
# [10] = genotype (tubulin-GAL4 x UAS-RNAi line; control = progenitor): obp 56f
# [11] = genotype (tubulin-GAL4 x UAS-RNAi line; control = progenitor): obp 57a
# [12] = genotype (tubulin-GAL4 x UAS-RNAi line; control = progenitor): obp 57b
# [13] = genotype (tubulin-GAL4 x UAS-RNAi line; control = progenitor): obp 58c
# [14] = genotype (tubulin-GAL4 x UAS-RNAi line; control = progenitor): obp 59a
# [15] = genotype (tubulin-GAL4 x UAS-RNAi line; control = progenitor): obp 83a
# [16] = genotype (tubulin-GAL4 x UAS-RNAi line; control = progenitor): obp 83c
# [17] = genotype (tubulin-GAL4 x UAS-RNAi line; control = progenitor): obp 93a
# [18] = genotype (tubulin-GAL4 x UAS-RNAi line; control = progenitor): obp 99b
# [19] = genotype (tubulin-GAL4 x UAS-RNAi line; control = progenitor): obp 56h
# [20] = genotype (tubulin-GAL4 x UAS-RNAi line; control = progenitor): obp 58b
Structure (SMILES),olfactory response index (Drosophila melanogaster [1]; [3]),olfactory response index (Drosophila melanogaster [1]; [4]),olfactory response index (Drosophila melanogaster [1]; [5]),olfactory response index (Drosophila melanogaster [1]; [6]),olfactory response index (Drosophila melanogaster [1]; [7]),olfactory response index (Drosophila melanogaster [1]; [8]),olfactory response index (Drosophila melanogaster [1]; [9]),olfactory response index (Drosophila melanogaster [1]; [10]),olfactory response index (Drosophila melanogaster [1]; [11]),olfactory response index (Drosophila melanogaster [1]; [12]),olfactory response index (Drosophila melanogaster [1]; [13]),olfactory response index (Drosophila melanogaster [1]; [14]),olfactory response index (Drosophila melanogaster [1]; [15]),olfactory response index (Drosophila melanogaster [1]; [16]),olfactory response index (Drosophila melanogaster [1]; [17]),olfactory response index (Drosophila melanogaster [1]; [18]),olfactory response index (Drosophila melanogaster [1]; [19]),olfactory response index (Drosophila melanogaster [2]; [3]),olfactory response index (Drosophila melanogaster [2]; [4]),olfactory response index (Drosophila melanogaster [2]; [5]),olfactory response index (Drosophila melanogaster [2]; [6]),olfactory response index (Drosophila melanogaster [2]; [7]),olfactory response index (Drosophila melanogaster [2]; [8]),olfactory response index (Drosophila melanogaster [2]; [9]),olfactory response index (Drosophila melanogaster [2]; [10]),olfactory response index (Drosophila melanogaster [2]; [11]),olfactory response index (Drosophila melanogaster [2]; [12]),olfactory response index (Drosophila melanogaster [2]; [20]),olfactory response index (Drosophila melanogaster [2]; [13]),olfactory response index (Drosophila melanogaster [2]; [14]),olfactory response index (Drosophila melanogaster [2]; [15]),olfactory response index (Drosophila melanogaster [2]; [16]),olfactory response index (Drosophila melanogaster [2]; [17]),olfactory response index (Drosophila melanogaster [2]; [18]),olfactory response index (Drosophila melanogaster [2]; [19])
OCCc1ccccc1 [2-phenylethanol],0.116 ± 0.078,0.0893 ± 0.051,0.0701 ± 0.021,0.0651 ± 0.059,0.163 ± 0.03,0.0222 ± 0.021,0.0551 ± 0.048,0.0672 ± 0.04,0.0379 ± 0.021,0.138 ± 0.096,0.125 ± 0.076,0.155 ± 0.067,0.132 ± 0.06,0.127 ± 0.051,0.135 ± 0.043,0.0352 ± 0.025,0.106 ± 0.049,0.396 ± 0.15,0.5 ± 0.2,0.117 ± 0.066,0.403 ± 0.12,0.526 ± 0.051,0.299 ± 0.11,0.367 ± 0.17,0.414 ± 0.076,0.128 ± 0.068,0.379 ± 0.17,0.381 ± 0.17,0.166 ± 0.08,0.258 ± 0.074,0.414 ± 0.058,0.437 ± 0.14,0.422 ± 0.2,0.0815 ± 0.14,0.258 ± 0.2
CCOC(C)=O [ethyl acetate],0.36 ± 0.22,0.266 ± 0.16,0.417 ± 0.15,0.176 ± 0.084,0.311 ± 0.18,0.0854 ± 0.099,0.17 ± 0.14,0.364 ± 0.31,0.236 ± 0.099,0.326 ± 0.14,0.181 ± 0.14,0.324 ± 0.23,0.21 ± 0.068,0.255 ± 0.11,0.352 ± 0.12,0.15 ± 0.14,0.227 ± 0.13,0.677 ± 0.11,0.639 ± 0.27,0.507 ± 0.12,0.669 ± 0.04,0.709 ± 0.13,0.486 ± 0.2,0.3 ± 0.1,0.559 ± 0.26,0.629 ± 0.015,0.61 ± 0.14,0.513 ± 0.31,0.561 ± 0.091,0.502 ± 0.25,0.471 ± 0.087,0.572 ± 0.0067,0.541 ± 0.13,0.2 ± 0.11,0.479 ± 0.06
CCC/C=C/C=O [(E)-2-hexenal],0.565 ± 0.14,0.681 ± 0.13,0.494 ± 0.13,0.655 ± 0.11,0.672 ± 0.07,0.763 ± 0.079,0.618 ± 0.13,0.657 ± 0.065,0.555 ± 0.15,0.718 ± 0.037,0.732 ± 0.052,0.666 ± 0.0073,0.663 ± 0.1,0.67 ± 0.085,0.782 ± 0.14,0.29 ± 0.16,0.55 ± 0.12,0.723 ± 0.11,0.804 ± 0.15,0.724 ± 0.12,0.811 ± 0.14,0.753 ± 0.051,0.892 ± 0.028,0.768 ± 0.1,0.727 ± 0.076,0.843 ± 0.1,0.794 ± 0.18,0.703 ± 0.057,0.715 ± 0.11,0.767 ± 0.13,0.779 ± 0.088,0.837 ± 0.1,0.848 ± 0.054,0.529 ± 0.24,0.665 ± 0.17
